Source: the supplement of paper PMC13380429
Values without a mark were called inactive.

Test system: Vero E6 infected with SARS-CoV-2
Test: inhibition of SARS-CoV-2 cytopathic effect; higher = more antiviral protection, active = above 15
Settings: 48 h

SMILES	inhibition of SARS-CoV-2 cytopathic effect (1 nM) [%]	inhibition of SARS-CoV-2 cytopathic effect (8.33 nM) [%]	inhibition of SARS-CoV-2 cytopathic effect (100 nM)	inhibition of SARS-CoV-2 cytopathic effect (833.33 nM) [%]	inhibition of SARS-CoV-2 cytopathic effect (10000 nM)
CCS(=O)(=O)N1CCC([C@@H](C)n2c(C)c(C(=O)NCc3c(OC)cc(C)[nH]c3=O)c3ccccc32)CC1	0.38	2.34	0.88%	0.2	-1.12%
N#Cc1ccc(N(Cc2ccc(Br)cc2)n2cnnc2)cc1	1.03	-0.63	3.36%	2.99	-2.52%
NC[C@H]1O[C@H](O[C@H]2[C@H](O)[C@@H](O[C@H]3O[C@H](CO)[C@@H](O)[C@H](N)[C@H]3O)[C@H](N)C[C@@H]2N)[C@H](N)C[C@@H]1O [tobramycin]	-1.08	1.78	-0.88%	0.11	0.19%
CCn1c(=O)n(C2=C(CO)CN(CC3CCCCCCC3)CC2)c2ccccc21 [trap-101]	-2.39	1.16	1.23%	1.48	-3.08%
CCCOc1ccc(S(=O)(=O)N2CCN(CCO)CC2)cc1-c1nc2c(CCC)cn(CC)c2c(=O)[nH]1 [mirodenafil]	-1.57	0.66	-2.49%	-3.18	-6.03%
Cc1cc(C(C#N)c2ccc(Cl)cc2)c(Cl)cc1NC(=O)c1cc(I)cc(I)c1O (stereo not given) [closantel]	0.26	1.55	1.07%	3.04	5.87%
Cc1cccc(C)c1OCC(=O)N[C@@H](Cc1ccccc1)[C@@H](O)C[C@H](Cc1ccccc1)NC(=O)[C@H](C(C)C)N1CCCNC1=O [Lopinavir]	0.81	-0.07	0.62%	-0.42	6.72%
Cc1ccc(-c2cc(C(F)(F)F)nn2-c2ccc(S(N)(=O)=O)cc2)cc1 [celecoxib]	1.41	1.32	1.91%	1.62	-4.95%
O=C(Nc1ccc(N2CCC(C(=O)N3CCOCC3)CC2)cc1)c1cnc(Oc2ccccc2)nc1	0.64	1.26	2.38%	1.19	-0.78%
CC(C)(C)C(=O)OCOC(=O)[C@@H]1N2C(=O)[C@@H](/N=C/N3CCCCCC3)[C@H]2SC1(C)C [pivmecillinam]	1.02	0.8	-0.38%	-0.99	0.82%
COc1ccc(/C=C2\CCCN=C2c2cccnc2)c(OC)c1	-0.63	0.1	0.18%	1.08	2.4%
C[C@@H]1NC(=O)[C@@H](N)CNC(=O)[C@H](C2CCNC(=N)N2)NC(=O)/C(=C/NC(N)=O)NC(=O)[C@H](CNC(=O)CC(N)CCCN)NC1=O.N=C1NCC[C@H]([C@@H]2NC(=O)/C(=C/NC(N)=O)NC(=O)[C@H](CNC(=O)C[C@@H](N)CCCN)NC(=O)[C@H](CO)NC(=O)[C@@H](N)CNC2=O)N1 [capreomycin]	0.56	-0.28	-1.08%	0.24	2.53%
C#C[C@]1(O)CC[C@H]2[C@@H]3CCC4=CC(=O)CC[C@]4(C)[C@H]3CC[C@@]21C [ethisterone]	2.99	3.61	2.08%	-0.95	2.77%
COc1ccc(-c2oc3c(CC=C(C)C)c(O)cc(O)c3c(=O)c2O)cc1 [icaritin]	-1.11	0.17	0.02%	-0.36	2.24%
CCCCCCNC(=O)n1cc(F)c(=O)[nH]c1=O [carmofur]	2.01	4.18	2.63%	2.67	4.01%
CC(=O)N[C@@H](CC(=O)O)C(=O)N[C@@H](CCC(=O)O)C(=O)O [spaglumic-acid]	-1.79	-1.97	-2.69%	-1.39	-1.24%
O=C(c1ccc(OCCN2CCCCC2)cc1)c1c(-c2ccc(O)cc2)sc2cc(O)ccc12 [raloxifene]	3.31	1.2	2.79%	4.77	24.4% (active)
CNC(=O)N(C)N=O [nitrosodimethylurea]	-0.7	-0.84	-4.76%	1.42	-2.36%
COC1=C[C@@H]2[C@@H]3Cc4ccc(OC)c(O)c4[C@]2(CCN3C)CC1=O [sinomenine]	-1.85	0.19	-1.8%	2.51	0.68%

SMILES	inhibition of SARS-CoV-2 cytopathic effect (1 nM) [%]	inhibition of SARS-CoV-2 cytopathic effect (8.33 nM) [%]	inhibition of SARS-CoV-2 cytopathic effect (100 nM)	inhibition of SARS-CoV-2 cytopathic effect (833.33 nM) [%]	inhibition of SARS-CoV-2 cytopathic effect (10000 nM)
O=C1NC(=O)[C@@H](c2cn3c4c(cccc24)CCC3)[C@@H]1c1c[nH]c2ccccc12 [tivantinib]	-0.36	-0.11	-2.57%	-1.94	2.92%
N=C(N)N [guanidine]	-0.16	0.17	-2.15%	-3.58	-6.14%
N[C@@H](CS)C(=O)O [L-cysteine]	1.7	-1.19	-0.65%	-1.16	-5.76%
CC(C)(C)NC(=O)[C@@H](c1cccnc1)N(C(=O)c1ccco1)c1ccc(C(C)(C)C)cc1	-0.21	1.78	0.92%	-2.61	-3.73%
CC1(C)CCC(C)(C)c2c1cc(C(=O)Nc1cc(F)c(C(=O)O)c(F)c1)c(O)c2Cl	-1.01	-0.71	0.11%	2.72	3.26%
CC[C@H]1CN2CCc3cc(OC)c(OC)cc3[C@@H]2C[C@@H]1C[C@H]1NCCc2cc(OC)c(OC)cc21 [emetine]	1.59	2.17	36.2% (active)	11.6	-11.1%
NC1=N[C@@](c2cccc(-c3cncnc3)c2)(c2ccnc(C(F)F)c2)c2cccc(F)c21	0.77	-1.06	-1.46%	-0.56	-2.76%
O=C(CC1NCCCC1O)Cn1cnc2cc(Br)c(Cl)cc2c1=O (stereo not given) [halofuginone]	-3.21	-1.77	-2.82%	12.3	-13.9%
CC(C)C[C@H](NC(=O)CNC(=O)c1cc(Cl)ccc1Cl)B(O)O [ixazomib]	-2.33	2.02	5.21%	-11	22.9% (active)
COc1cc(OC)nc(O[C@H](C(=O)O)C(OC)(c2ccccc2)c2ccccc2)n1 [darusentan]	0.26	-0.2	0.62%	-2.26	-0.49%
CCOC(=O)c1ncn2c1[C@@H]1CCCN1C(=O)c1cc(OC)ccc1-2	-0.88	0.22	0.35%	-0.77	0.55%
O=C([O-])C(O)[C@H](O)[C@@H](O)[C@H](O)[C@H](O)CO.O=C([O-])C(O)[C@H](O)[C@@H](O)[C@H](O)[C@H](O)CO.[Ca+2] (stereo not given in full) [calcium-gluceptate]	-7.86	-1.7	-4.55%	-3.31	-3.66%
Nc1ccccc1NC(=O)c1ccc(CNc2nccc(-c3cccnc3)n2)cc1 [mocetinostat]	0.57	-0.45	-0.53%	1.7	-0.45%
NS(=O)(=O)c1cc2c(cc1C(F)(F)F)NCNS2(=O)=O [hydroflumethiazide]	0.67	2.12	1.79%	0.37	0.46%
COc1ccc2[nH]c3c(-c4cccc5ccccc45)nccc3c2c1	-2.63	0.26	-0.2%	-4.62	-2.93%
CCC[C@@H](NC(=O)N1C(=O)C(CC)(CC)[C@@H]1Oc1ccc(C(=O)N2CCN(C)CC2)cc1)c1ccc2c(c1)OCO2	1.03	1.44	-0.09%	1.96	-6.67%
O=C(C[C@H]1CC(c2ccc(F)cc2F)=NO1)N1CCOCC1 (racemic)	-1.54	0.9	2.24%	0.99	1.2%
O=C(NCc1cccc(O)c1)Nc1nc(-c2ccncc2)cs1	1.7	1.65	-1.57%	-6.16	-6.11%
